Assay outcomes (PubChem BioAssay)
Not all results are given here.
aSyn 5UTR act: Activators working through SNCA 5'UTR binding (MLPCN) | alpha-synuclein 5'UTR reporter, activators screen | activity score, % (tested at 7.5 µM), hits read low | 300,000 compounds, 7.1% hits | AID 1814; in the data active means activity score below about -60%
* = called active by the depositor.

SMILES | aSyn 5UTR act
Cc1onc(-c2ccccc2)c1C(=O)O/N=C(\N)c1ccc([N+](=O)[O-])o1 | -136*
COc1ccc(/C=C/C(=O)c2ccccn2)cc1 | -98*
COc1ccc(Cl)cc1C(=O)O/N=C(\N)c1ccc(Cl)cc1 | -267*
COCC1CCCN(C(=O)c2cc(COc3cncc(Cl)c3)on2)C1 (stereo not given) | -137*
CC(C)c1ccc(/C=N/NC(=O)c2c(Cl)cnn2C)cc1 | -142*
COc1ccc(/C=N/NC(=O)c2[nH]c3ccc(Br)cc3c2-c2ccccc2)cc1 | 80
Cc1cc(/C=N/NC(=O)c2ccsc2)c(C)n1-c1cnccn1 | -77*
COc1ccc(-c2ccc(-c3noc(C)n3)c(OC)n2)cc1 | -146*
Cc1cccc(NC(=S)NNC(=O)c2ccc3c(c2)OCO3)c1 | -211*
Cc1cc(C)nc(SC2=CS(=O)(=O)c3ccccc32)n1 | -120*
Cc1cc2oc(C(=O)Nc3nonc3C)c(C)c2cc1Cl | -88*
COc1ccccc1C(=O)Nc1ccc2oc(-c3ccc(F)cc3)nc2c1 | -201*
COC(=O)c1cn[nH]c1NC(=S)Nc1ccc(C)cc1Cl | -127*
Cc1ccc(-c2nc3ccccc3s2)cc1NC(=S)NC(=O)c1cccc2ccccc12 | -97*
COc1ccc(C(=O)CC(=O)c2ccccc2)cc1 | -125*
COc1cc(OC)cc(C(=O)O/N=C(\N)c2ccncc2)c1 | -68*
CN1CCN(c2ccc(NC(=O)Cc3ccccc3)cc2)CC1 | -68*
COc1ccc(C/C(=N\O)c2ccc(OC)cc2)cc1 | -89*
COc1ccc2nc3ccccc3nc2c1 | -123*
CCOc1ccc(Nc2nc(N)c3ccccc3n2)cc1 | 102
Cc1ccc(NC(=O)c2ccccc2Cl)c(Cl)c1 | -83*
CCN(CC)CCCNC1=C(Cl)C(=O)c2ccccc2C1=O | 76
COCCCN1CN=C(Nc2nc3ccccc3o2)NC1 | -82*
O=c1cc(Cl)[nH]c(=O)n1CCNc1ncc(C(F)(F)F)cc1Cl | -106*
O=[N+]([O-])c1ccc(Nc2ccc3ccccc3c2)nc1 | -168*
SMILES | aSyn 5UTR act
O=C(Nc1ccccc1N1CCOCC1)c1ccc2ccccc2n1 | -118*
CC(C)C(=O)N1CCN(c2ccc(NC(=O)c3ccc4c(c3)OCCO4)cc2Cl)CC1 | -109*
O=C1S/C(=C\c2cccs2)C(=O)N1c1ccc(O)cc1 | -133*
Cc1ccc(NC(=O)c2oc3ccccc3c2C)nc1 | -94*
Cc1cccnc1NC(=S)Nc1ncccc1C | -119*
O=C(COc1ccc(Cl)cc1Cl)Nc1cccnc1 | -122*
O=C(Nc1cccnc1)c1ccc(CN2CCc3ccccc3C2)cc1 | -68*
COc1ccc(Cc2[nH]n3c(=O)cc(C(C)C)nc3c2-c2ccccc2)cc1 | 72
Cc1cccc(C(=O)NCCc2ccccc2)c1 | -112*
Cc1ccc2oc(C(=O)NCCCN3CCOCC3)c(C)c2c1 | -95*
CC(C)(C)n1cnc2cc(NC(=O)c3cccs3)ccc21 | -134*
O=C(Nc1ccccc1F)c1coc(=O)c(Br)c1 | -62*
O=C(c1cc(COc2ccc(F)cc2F)on1)N1C[C@H]2CC[C@H]1C2 | -99*
Cc1nn(-c2ccccc2)c(Cl)c1/C=N/NC(=O)c1[nH]ncc1Br | -67*
O=C(OCCC1Oc2cccnc2NC1=O)c1ccc([N+](=O)[O-])cc1 (stereo not given) | 34
CCN(C(=O)c1cc2c(=O)[nH]c3ccc(C)cc3c2s1)c1cccc(C)c1 | -217*
COc1ccc([C@H]2CC(=O)c3c(O)cc(O)cc3O2)cc1O | -93*
COc1cc(NC(=S)N2CCOCC2)c(OC)cc1Cl | -211*
Clc1ccc(N/N=C/c2cccnc2)cc1 | -123*
Cn1c(O)c(N=Nc2nc(-c3ccccc3)cs2)c2ccccc21 | -126*
Fc1ccc(-c2ccc(Nc3cccc(F)c3)nn2)cc1 | -131*
COc1ccc(C(=O)Nc2ccc3nc(C)sc3c2)cc1OC | -101*
N#Cc1cnc2sc3ccccc3n2c1=N | -68*
CCC(=O)N(CC)c1nc(-c2ccc(OC)cc2)cs1 | -161*
COc1ccc(C)cc1NS(=O)(=O)c1ccc(-c2cnc(C3CC3)o2)cc1 | 102
SMILES | aSyn 5UTR act
CC(NC(=O)c1cc(COc2c(F)cccc2F)on1)c1cnn(-c2ccccc2)c1 (stereo not given) | -91*
CCOC(=O)c1nn(-c2ccc(C)cc2)cc1C(=O)c1ccccc1 | -120*
Fc1ccc(-n2nnc(-c3cccnc3)n2)cc1 | -89*
Cc1cccc(/C(N)=N/OC(=O)C23CC4CC(CC(C4)C2)C3)c1 | -114*
O=C(OCCOc1ccccc1)c1n[nH]c2ccccc12 | -168*
COc1ccnc(CSC(N)=Nc2cccc(C(F)(F)F)c2)c1 | -81*
Nc1ccc2nc(-c3ccc(Cl)cc3)[nH]c2c1 | -176*
O=C(NCCOc1ccccc1)c1ccccc1Cl | -75*
COc1cccc(NC(=O)CNC(=O)c2ccccc2)c1 | -66*
Cc1cnc(C(=O)Nc2nccs2)cn1 | -81*
COc1ccc(CN2C(=O)CS/C2=N/N=C/c2ccccc2)cc1 | -64*
CC(=O)N1N=C(c2ccc(C)cc2)OC1c1ccc(C)cc1 (stereo not given) | -129*
c1ccc(-c2nc(-c3cccnc3)n[nH]2)cc1 | -85*
O=C(c1cc2ccccc2o1)c1nc2c(n1O)CCCCC2 | -73*
CC1C/C(=C/c2ccccn2)C(=O)/C(=C/c2ccccn2)C1 (stereo not given) | 89
